This note sets out measurements from publication PMC7862700, “An all-to-all approach to the identification of sequence-specific readers for epigenetic DNA modifications on cytosine”.

Common to all, as to assay: DAPPL (digital affinity profiling via proximity ligation, sequencing); 10 mM Tris-HCl pH 7.5, 50 mM NaCl, 1 mM DTT, 4% glycerol, room temperature, 30 min; GST-TFs on glutathione beads, 16-mer random dsDNA library, 0.1% formaldehyde crosslink after washing; high values mean tight binding
In assay [1] the target is T1, FLI1 (Homo sapiens, UniProt Q01543 1-452).
T1 sequence: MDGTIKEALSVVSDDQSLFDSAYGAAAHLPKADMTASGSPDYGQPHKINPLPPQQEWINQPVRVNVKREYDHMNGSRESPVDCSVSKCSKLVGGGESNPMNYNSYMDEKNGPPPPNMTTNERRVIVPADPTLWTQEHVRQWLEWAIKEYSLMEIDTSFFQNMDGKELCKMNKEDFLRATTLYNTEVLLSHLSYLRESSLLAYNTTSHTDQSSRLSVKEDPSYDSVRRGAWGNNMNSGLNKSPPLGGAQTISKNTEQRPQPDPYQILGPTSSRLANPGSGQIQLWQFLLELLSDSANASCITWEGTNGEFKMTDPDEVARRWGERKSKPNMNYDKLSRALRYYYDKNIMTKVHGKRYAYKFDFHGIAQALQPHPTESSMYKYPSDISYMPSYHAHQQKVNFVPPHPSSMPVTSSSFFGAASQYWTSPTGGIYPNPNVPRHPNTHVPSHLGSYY
The settings on record: protein: recombinant; tags: N-terminal GST; dsDNA, one strand shown. In a few lines: (§1)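 Pools of DNA-barcoded human transcription factors, expressed in yeast as GST fusions on glutathione beads and combined with a tag-only sample, were incubated with 200 nmole of a 16-mer random double-stranded DNA library. Incubation took 30 min at room temperature in Tris/NaCl/DTT/glycerol buffer and was followed by washing, 0.1% formaldehyde crosslinking, proximity ligation (BsaI/T4 ligase, 1 h, 37 °C), PCR amplification and sequencing on an Illumina NextSeq500. Binding signal is the ratio of a hexamer's read frequency for a factor to its frequency for the tag-only sample.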

The target in assay [2] is T2, ELK1 (Homo sapiens, UniProt P19419 1-428).
T2 sequence: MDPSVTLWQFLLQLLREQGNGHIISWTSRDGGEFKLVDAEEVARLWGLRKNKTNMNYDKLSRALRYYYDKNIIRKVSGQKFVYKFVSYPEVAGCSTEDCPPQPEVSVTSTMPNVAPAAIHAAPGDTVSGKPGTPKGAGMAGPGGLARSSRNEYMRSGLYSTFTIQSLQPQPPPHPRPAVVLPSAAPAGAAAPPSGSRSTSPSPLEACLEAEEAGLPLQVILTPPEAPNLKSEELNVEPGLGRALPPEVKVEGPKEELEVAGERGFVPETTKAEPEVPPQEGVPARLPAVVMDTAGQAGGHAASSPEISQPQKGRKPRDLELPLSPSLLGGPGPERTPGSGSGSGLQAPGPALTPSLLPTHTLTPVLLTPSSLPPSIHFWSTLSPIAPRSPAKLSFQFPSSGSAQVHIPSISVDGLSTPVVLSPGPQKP
The settings on record: protein: recombinant; tags: N-terminal GST; dsDNA, one strand shown. In a few lines: as §1

Assay [3] has as its target T3, GABPA (Homo sapiens, UniProt Q06546 1-454).
T3 sequence: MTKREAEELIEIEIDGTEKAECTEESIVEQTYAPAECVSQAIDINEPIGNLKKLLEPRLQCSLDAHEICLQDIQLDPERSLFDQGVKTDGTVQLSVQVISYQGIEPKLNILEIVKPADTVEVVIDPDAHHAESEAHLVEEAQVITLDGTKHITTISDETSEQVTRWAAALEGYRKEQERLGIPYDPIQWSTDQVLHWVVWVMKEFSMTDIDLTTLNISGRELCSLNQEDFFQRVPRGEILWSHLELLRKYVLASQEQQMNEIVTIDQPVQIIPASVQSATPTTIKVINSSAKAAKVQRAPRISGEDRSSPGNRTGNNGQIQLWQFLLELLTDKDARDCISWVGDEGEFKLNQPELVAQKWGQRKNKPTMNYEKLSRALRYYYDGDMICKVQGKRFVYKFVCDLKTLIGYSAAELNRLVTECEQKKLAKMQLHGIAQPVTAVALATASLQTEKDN
The settings on record: protein: recombinant; tags: N-terminal GST; dsDNA, one strand shown. In a few lines:
as §1

The target in assay [4] is T4, ERG (Homo sapiens, UniProt P11308 1-479).
T4 sequence: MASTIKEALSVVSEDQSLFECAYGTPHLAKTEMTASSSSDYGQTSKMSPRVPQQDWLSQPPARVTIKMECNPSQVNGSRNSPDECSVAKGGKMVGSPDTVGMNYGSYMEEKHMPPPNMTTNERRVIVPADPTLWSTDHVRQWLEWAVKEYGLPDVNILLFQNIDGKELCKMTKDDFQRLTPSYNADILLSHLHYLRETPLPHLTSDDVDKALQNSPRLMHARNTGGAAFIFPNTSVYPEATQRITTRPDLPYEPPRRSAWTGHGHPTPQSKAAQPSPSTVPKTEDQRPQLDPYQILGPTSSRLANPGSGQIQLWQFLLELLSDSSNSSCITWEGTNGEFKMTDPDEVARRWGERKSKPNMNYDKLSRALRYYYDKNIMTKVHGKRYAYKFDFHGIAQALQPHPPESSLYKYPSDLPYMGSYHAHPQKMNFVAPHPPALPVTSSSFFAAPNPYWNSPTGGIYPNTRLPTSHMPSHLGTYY
The settings on record: protein: recombinant; tags: N-terminal GST; dsDNA, one strand shown. In short, it runs like this:
as §1

Assay [5] deals with ELF1 (Homo sapiens, UniProt P32519 1-619). The settings on record: protein: recombinant; tags: N-terminal GST; dsDNA, one strand shown. In short, it runs like this: as §1
Assay [6] addresses T5, EHF (Homo sapiens, UniProt Q9NZC4 1-300).
T5 sequence: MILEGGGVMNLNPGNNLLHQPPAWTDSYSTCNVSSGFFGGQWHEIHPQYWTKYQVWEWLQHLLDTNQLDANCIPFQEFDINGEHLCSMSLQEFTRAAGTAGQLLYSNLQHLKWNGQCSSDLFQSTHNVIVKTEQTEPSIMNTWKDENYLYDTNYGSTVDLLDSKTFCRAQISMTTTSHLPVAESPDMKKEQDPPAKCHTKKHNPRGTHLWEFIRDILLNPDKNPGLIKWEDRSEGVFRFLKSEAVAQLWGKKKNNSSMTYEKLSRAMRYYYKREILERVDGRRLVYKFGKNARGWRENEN
The settings on record: protein: recombinant; tags: N-terminal GST; dsDNA, one strand shown. In short, it runs like this: as §1

Assay [7] addresses SPI1 (Homo sapiens, UniProt P17947 1-270). The settings on record: protein: recombinant; tags: N-terminal GST; dsDNA, one strand shown. In a few lines: as §1
The target of assay [8] is SPIB (Homo sapiens, UniProt Q01892 1-262). The settings on record: protein: recombinant; tags: N-terminal GST; dsDNA, one strand shown. In a few lines:
as §1

The target in assay [9] is T6, FEV (Homo sapiens, UniProt Q99581 1-238).
T6 sequence: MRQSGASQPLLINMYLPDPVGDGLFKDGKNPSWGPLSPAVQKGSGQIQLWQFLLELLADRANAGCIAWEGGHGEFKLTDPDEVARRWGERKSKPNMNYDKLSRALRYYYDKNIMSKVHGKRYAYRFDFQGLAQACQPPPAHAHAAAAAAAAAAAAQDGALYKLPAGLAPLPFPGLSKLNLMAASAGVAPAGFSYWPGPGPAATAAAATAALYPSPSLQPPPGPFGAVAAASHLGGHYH
To be noted: protein: recombinant; tags: N-terminal GST; dsDNA, one strand shown. In a few lines:
as §1

Assay [10] addresses ETV5 (Homo sapiens, UniProt P41161 1-510). The settings on record: protein: recombinant; tags: N-terminal GST; dsDNA, one strand shown. In a few lines: as §1
Assay [11] addresses HSF1 (Homo sapiens, UniProt Q00613 1-529). To be noted: protein: recombinant; tags: N-terminal GST; chain copies: 3; dsDNA, one strand shown. In short, it runs like this: as §1
The target in assay [12] is T7, SPIC (Homo sapiens, UniProt Q8N5J4 1-248).
T7 sequence: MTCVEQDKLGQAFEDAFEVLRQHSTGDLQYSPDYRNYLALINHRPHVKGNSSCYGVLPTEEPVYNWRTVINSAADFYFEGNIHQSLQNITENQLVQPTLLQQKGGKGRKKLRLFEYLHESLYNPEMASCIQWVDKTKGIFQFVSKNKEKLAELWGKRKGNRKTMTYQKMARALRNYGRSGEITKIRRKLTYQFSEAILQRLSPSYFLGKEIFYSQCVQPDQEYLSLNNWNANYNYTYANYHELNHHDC
To be noted: protein: recombinant; tags: N-terminal GST; dsDNA, one strand shown. In a few lines:
as §1

Assay [13] has as its target ELF4 (Homo sapiens, UniProt Q99607 1-663). To be noted: protein: recombinant; tags: N-terminal GST; dsDNA, one strand shown. In a few lines:
as §1

Assay [14] concerns the target T8, ELK4 (Homo sapiens, UniProt P28324-2 1-405).
T8 sequence: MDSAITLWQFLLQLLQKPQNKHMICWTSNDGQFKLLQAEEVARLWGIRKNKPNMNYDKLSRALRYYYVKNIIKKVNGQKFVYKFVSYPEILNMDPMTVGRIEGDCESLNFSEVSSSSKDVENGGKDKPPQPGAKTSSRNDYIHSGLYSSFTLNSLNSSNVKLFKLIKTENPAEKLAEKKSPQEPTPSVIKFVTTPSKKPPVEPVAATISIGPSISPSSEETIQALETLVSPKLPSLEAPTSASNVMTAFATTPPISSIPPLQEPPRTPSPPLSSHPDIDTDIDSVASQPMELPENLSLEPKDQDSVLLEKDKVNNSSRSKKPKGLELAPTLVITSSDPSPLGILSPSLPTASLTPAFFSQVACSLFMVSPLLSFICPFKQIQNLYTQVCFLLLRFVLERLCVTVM
To be noted: protein: recombinant; tags: N-terminal GST; dsDNA, one strand shown. In short, it runs like this: as §1

Assay [15] concerns the target T9, ETV2 (Homo sapiens, UniProt O00321 1-342).
T9 sequence: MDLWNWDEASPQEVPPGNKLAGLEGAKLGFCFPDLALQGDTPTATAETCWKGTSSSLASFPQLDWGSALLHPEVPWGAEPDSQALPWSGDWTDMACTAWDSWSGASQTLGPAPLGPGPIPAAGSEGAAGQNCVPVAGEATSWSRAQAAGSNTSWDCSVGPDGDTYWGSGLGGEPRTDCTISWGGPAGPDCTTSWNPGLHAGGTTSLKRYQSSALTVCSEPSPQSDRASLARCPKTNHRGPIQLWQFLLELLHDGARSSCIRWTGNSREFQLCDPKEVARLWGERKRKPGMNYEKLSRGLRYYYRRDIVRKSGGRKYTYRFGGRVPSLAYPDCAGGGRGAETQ
To be noted: protein: recombinant; tags: N-terminal GST; dsDNA, one strand shown. In short, it runs like this:
as §1

The target in assay [16] is T10, ELF3 (Homo sapiens, UniProt P78545 1-371).
T10 sequence: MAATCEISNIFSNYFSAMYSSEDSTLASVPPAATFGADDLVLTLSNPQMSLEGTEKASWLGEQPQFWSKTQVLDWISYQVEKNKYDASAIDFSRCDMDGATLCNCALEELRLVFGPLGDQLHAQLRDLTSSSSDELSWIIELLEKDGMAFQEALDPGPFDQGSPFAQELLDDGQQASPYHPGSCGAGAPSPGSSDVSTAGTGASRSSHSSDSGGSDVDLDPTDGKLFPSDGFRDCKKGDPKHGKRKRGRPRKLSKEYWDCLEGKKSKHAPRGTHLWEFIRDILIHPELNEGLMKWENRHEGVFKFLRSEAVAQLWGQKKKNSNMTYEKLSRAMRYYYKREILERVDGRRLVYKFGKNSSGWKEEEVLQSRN
To be noted: protein: recombinant; tags: N-terminal GST; dsDNA, one strand shown. In a few lines:
as §1

The target in assay [17] is CRX (Homo sapiens, UniProt O43186 1-299). The settings on record: protein: recombinant; tags: N-terminal GST; dsDNA, one strand shown. In short, it runs like this: as §1
CRX, sequence (O43186 whole entry): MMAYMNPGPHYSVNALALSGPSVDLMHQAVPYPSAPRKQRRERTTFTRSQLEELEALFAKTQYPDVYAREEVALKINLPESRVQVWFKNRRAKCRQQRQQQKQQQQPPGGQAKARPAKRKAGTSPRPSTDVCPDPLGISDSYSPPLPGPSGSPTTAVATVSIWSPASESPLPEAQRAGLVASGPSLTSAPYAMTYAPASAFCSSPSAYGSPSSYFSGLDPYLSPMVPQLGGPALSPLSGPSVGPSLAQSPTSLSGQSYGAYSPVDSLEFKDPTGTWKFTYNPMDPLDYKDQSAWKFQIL

ETV5, sequence (P41161 whole entry): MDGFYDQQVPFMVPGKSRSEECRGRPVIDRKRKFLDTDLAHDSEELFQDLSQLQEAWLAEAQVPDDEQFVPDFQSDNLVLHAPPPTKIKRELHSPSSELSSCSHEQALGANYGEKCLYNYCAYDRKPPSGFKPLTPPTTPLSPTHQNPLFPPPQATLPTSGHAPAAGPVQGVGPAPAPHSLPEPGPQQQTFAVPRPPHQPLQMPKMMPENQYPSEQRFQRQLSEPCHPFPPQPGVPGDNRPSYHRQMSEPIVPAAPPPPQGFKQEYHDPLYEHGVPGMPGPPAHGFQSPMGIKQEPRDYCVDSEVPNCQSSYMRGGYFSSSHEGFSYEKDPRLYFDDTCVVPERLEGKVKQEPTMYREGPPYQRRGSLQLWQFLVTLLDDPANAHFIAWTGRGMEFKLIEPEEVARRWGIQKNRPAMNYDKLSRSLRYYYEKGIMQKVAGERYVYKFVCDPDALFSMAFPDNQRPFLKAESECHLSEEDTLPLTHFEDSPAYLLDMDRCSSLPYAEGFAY
HSF1, sequence (Q00613 whole entry): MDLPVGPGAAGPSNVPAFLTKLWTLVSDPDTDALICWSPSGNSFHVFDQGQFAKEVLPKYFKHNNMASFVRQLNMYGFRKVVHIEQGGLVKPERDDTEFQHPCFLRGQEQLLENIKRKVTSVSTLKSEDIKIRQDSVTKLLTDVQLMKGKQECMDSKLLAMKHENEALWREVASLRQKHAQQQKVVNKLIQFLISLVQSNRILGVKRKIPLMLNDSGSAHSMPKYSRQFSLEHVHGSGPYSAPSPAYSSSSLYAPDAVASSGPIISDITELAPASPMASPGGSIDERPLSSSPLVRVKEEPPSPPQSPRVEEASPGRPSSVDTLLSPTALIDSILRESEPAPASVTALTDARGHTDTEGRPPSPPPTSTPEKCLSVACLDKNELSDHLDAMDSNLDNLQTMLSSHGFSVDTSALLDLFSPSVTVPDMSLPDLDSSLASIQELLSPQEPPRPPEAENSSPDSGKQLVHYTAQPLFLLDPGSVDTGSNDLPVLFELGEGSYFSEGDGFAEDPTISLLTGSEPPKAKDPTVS
SPIB, sequence (Q01892 whole entry): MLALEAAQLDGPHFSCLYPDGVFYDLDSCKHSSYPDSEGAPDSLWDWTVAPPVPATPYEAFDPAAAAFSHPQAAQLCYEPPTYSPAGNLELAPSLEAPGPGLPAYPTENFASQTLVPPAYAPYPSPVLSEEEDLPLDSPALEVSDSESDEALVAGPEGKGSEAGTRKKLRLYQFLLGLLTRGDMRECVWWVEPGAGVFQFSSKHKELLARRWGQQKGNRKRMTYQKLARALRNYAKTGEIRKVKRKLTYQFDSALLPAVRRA
ELF4, sequence (Q99607 whole entry): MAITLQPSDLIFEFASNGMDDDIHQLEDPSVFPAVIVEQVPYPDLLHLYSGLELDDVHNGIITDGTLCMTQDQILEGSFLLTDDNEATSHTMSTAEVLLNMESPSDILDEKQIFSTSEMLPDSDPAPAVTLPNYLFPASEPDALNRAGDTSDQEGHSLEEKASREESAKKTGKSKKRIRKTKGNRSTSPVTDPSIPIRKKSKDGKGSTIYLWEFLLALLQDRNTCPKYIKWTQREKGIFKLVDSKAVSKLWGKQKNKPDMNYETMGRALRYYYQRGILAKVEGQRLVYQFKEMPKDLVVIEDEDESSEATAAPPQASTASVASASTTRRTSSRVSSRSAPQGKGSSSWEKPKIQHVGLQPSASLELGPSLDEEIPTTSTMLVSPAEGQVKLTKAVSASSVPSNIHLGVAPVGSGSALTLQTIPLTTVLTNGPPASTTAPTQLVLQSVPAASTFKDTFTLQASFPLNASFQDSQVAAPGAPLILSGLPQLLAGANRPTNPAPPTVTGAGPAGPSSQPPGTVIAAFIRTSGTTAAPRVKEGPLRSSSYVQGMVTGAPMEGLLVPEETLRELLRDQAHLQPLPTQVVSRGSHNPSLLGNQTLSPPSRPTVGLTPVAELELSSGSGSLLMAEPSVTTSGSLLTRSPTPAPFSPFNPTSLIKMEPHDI
ELF1, sequence (P32519 whole entry): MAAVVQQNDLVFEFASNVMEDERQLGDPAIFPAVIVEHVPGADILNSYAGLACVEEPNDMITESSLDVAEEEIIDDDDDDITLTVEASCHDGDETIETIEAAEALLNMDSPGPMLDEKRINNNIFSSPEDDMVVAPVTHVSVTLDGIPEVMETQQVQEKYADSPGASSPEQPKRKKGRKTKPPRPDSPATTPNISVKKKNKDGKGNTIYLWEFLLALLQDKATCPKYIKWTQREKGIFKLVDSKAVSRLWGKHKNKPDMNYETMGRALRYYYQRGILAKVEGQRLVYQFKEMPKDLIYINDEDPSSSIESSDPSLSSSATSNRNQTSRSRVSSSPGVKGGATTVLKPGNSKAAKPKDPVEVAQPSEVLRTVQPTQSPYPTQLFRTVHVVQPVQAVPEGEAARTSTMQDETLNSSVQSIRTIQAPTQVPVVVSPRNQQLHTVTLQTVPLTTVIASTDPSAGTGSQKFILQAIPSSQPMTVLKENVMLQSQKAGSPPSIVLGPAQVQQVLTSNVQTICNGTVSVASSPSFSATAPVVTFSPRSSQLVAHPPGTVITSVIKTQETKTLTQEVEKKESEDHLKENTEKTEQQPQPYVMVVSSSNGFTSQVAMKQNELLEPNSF

In the case of CCCCGA, the binding signal in [1] is 1.23 fold enrichment (6-mer frequency, TF over GST control); in assay [2] it was 1.2 fold enrichment (6-mer frequency, TF over GST control); in assay [3], 1.21 fold enrichment (6-mer frequency, TF over GST control); in assay [4], 1.16 fold enrichment (6-mer frequency, TF over GST control); in [5], 1.16 fold enrichment (6-mer frequency, TF over GST control); in [6], 1.14 fold enrichment (6-mer frequency, TF over GST control). Further, the binding signal in assay [7] was 1.15 fold enrichment (6-mer frequency, TF over GST control); in [8] it was 1.23 fold enrichment (6-mer frequency, TF over GST control); in [9], 1.18 fold enrichment (6-mer frequency, TF over GST control); in assay [10], 1.14 fold enrichment (6-mer frequency, TF over GST control); in [11], 1.28 fold enrichment (6-mer frequency, TF over GST control); in assay [12] it was 1.14 fold enrichment (6-mer frequency, TF over GST control). Also, the binding signal in assay [13] is 1.29 fold enrichment (6-mer frequency, TF over GST control); in [14], 1.15 fold enrichment (6-mer frequency, TF over GST control); in assay [15], 1.24 fold enrichment (6-mer frequency, TF over GST control); in [16], 1.35 fold enrichment (6-mer frequency, TF over GST control); in [17], 1.14 fold enrichment (6-mer frequency, TF over GST control).
